NS1 function inh = influenza NS1 inhibition; Potency, µM (titrated, usually from 46.1 µM), for the others: top-dose activity, positive = more growth; AID 2326; 270,000 compounds, 0.4% hits; also: potency is read from the fitted curve at half-maximal effect; actives are rising curves; nearly all actives have a fitted effect of over 50% in size
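A cell-based growth assay was used: compounds that relieve NS1-induced slow growth of budding yeast raise OD600. Assay medium was yeast nitrogen base with ammonium sulphate and -URA supplement, pH 6.0, with 2% galactose.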
Shiga toxin inh = blocks Shiga toxin action in Vero cells. Vero cells, Shiga toxin protein synthesis inhibition reporter. 290,000 compounds, 9.2% hits. inhibition, % at 38.7 µM; in the data active = inhibition mostly above about 28%, no sharp cut-off; inactive = mostly below about 43%; also: 0% is about no effect
SARS PLP yeast = blocks SARS-CoV papain-like protease in a yeast assay. S. cerevisiae expressing SARS-CoV PLpro, growth rescue. Potency, µM (titrated, usually from 32.9 µM), for the others: at the highest dose activity, positive = growth rescue, hits mostly activators. AID 485353. 330,000 compounds, 0.19% hits; also: potency is read from the fitted curve at half-maximal effect; 0% is about no effect; nearly all actives have a fitted effect of over 55% in size
CHX counter = affects cycloheximide protein synthesis inhibition readout, counter-screen; cell reporter, cycloheximide protein synthesis inhibition counterscreen; max response, %; 300,000 compounds, 12% hits; AID 2314; in the data active = max response mostly above about 13%, no sharp cut-off; inactive = mostly below about 14%; also: read at 38.3 µM for the half of the compounds with a filed dose; 0% is about no effect
The depositor's hits bear a star; i = inactive; ? = inconclusive; . = no result given; + = active, no number; [ ] = dose if it differs, or a comment. Hits are enriched below; roughly 12% of the tested compounds scored in any of these assays. Unless noted, calls follow the shape of the full dose curve.

SMILES | NS1 function inh | Shiga toxin inh | SARS PLP yeast | CHX counter
Cc1ccccc1SCC(=O)OCC(=O)N(C)c1c(N)n(Cc2ccccc2)c(=O)[nH]c1=O | . | . | 3% | .
O=S(=O)(Nc1ccc(-c2nc3cccnc3s2)cc1)c1ccccc1F | 8% | 92* | 0% | 50*
CN(CC(=O)NCc1ccccc1)Cc1cccc(F)c1 | -6% | -3 | 1% | -4
COc1ccc(NC(C)C(=O)N/N=C/c2ccccc2OCc2ccc(Br)cc2)cc1 (stereo unspecified) | 11% | 145* | 5% | 35*
Brc1ccc(N=Nc2ccc3ccccc3n2)cc1 | -3% | 54* | -1% | 36*
CCCCNC(=O)N(C)c1nc2ccccc2s1 | -10% | 68* | -2% | 50*
CC(=C/c1ccco1)/C=N/NC(=O)CSc1nnc(SCc2ccc(C)cc2)s1 | 7% | 33* | 2% | 45*
COc1ccc(N2CCN(S(=O)(=O)c3ccc(OC)c(-c4noc(C)n4)c3)CC2)cc1 | . | -2 | . | -8
CCn1c(=O)n(CC)c2cc(N3CCCC3)c(NC(=O)c3ccc(C)c([N+](=O)[O-])c3)cc21 | 0% | 24 | 6% | -6
O=C(NCCc1ccc(Cl)cc1)c1cc(=O)[nH]c2ccccc12 | -2% | -19 | 8% | -2
O=C(/C=C/Nc1ccccc1)c1ccc(Cl)cc1Cl | -28% | 98* | -4% | 42*
O/N=C/c1cc(Br)ccc1OCc1cccc(F)c1 | -49% | 93 | -17% | 26*
O=C1C2C3C=CC(C3)C2C(=O)N1/N=C/c1ccc(-c2ccccc2[N+](=O)[O-])o1 (stereo unspecified) | -33% | 66* | -3% | 32*
O=C(NC(=S)Nc1ccccc1[N+](=O)[O-])c1cncc(Br)c1 | -7% | 38 | -5% | -2
O=C(Nc1ccc(N2CCOCC2)cc1)c1c(F)cccc1Cl | . | 35 | 0% | 11
COc1ccc(C(=O)C2CCCN(C(=O)COc3ccc(C(C)=O)cc3)C2)cc1F (stereo unspecified) | -3% | 22 | 0% | 1
COC(=O)c1ccc(C)c(NC(=O)CCCN2C(=O)NC(C)(C)C2=O)c1 | . | . | -3% | .
OC(COc1ccc2ccccc2c1Cl)CN1CCOCC1 (stereo unspecified) | -5% | 105* | 3% | 37*
O=[N+]([O-])c1ccc(-c2cn3c(n2)CCC3)cc1 | 6% | 104* | -1% | 57*
COc1ccc(/C=N\NC(=O)O)cc1 | -4% | . | . | .
O=C(NC1CCCCC1)N1CCc2ccccc21 | 1% | 47* | -2% | 28*
C/C(=N\NC(=O)c1ccccc1C)c1cccnc1 | 4% | 106* | 1% | 31*
COc1ccc(OC)c(N/C=C/C(=O)c2ccccc2)c1 | -30% | -37 | -5% | -3
Cc1ccc(S(=O)(=O)Cc2csc(N)n2)cc1 | 6% | -22 | -5% | -4
CCOc1ccc(C2=CSC3=NCCN23)cc1Cl | 5% | -10 | 4% | 1
SMILES | NS1 function inh | Shiga toxin inh | SARS PLP yeast | CHX counter
CCOC(=O)C1(CCc2ccccc2)CCN(C(=O)CN2CCOC2=O)CC1 | -2% | 46 | 1% | 21*
O=C(Nc1ccccc1Cl)c1ccc2c(=O)n3c(nc2c1)CCC3 | . | . | -3% | .
CC(=O)c1ccc(NC(=O)OCCN2CCN(Cc3ccccc3)CCC2=O)cc1 | . | i | . | 20
O=C(N/N=C/c1ccc([N+](=O)[O-])o1)c1ccc2c(c1)OCO2 | 17% | 9 | -8% | 9
O=C(Nc1nc2ccccc2c(=O)s1)c1ccco1 | -75% | 5 | -10% | -2
O=C(c1ccco1)N1CCN(S(=O)(=O)c2cccc(Cl)c2)CC1 | -5% | -6 | 7% | -2
COc1cc(C=O)ccc1OC(=O)c1ccc(C(C)C)cc1 | 20% | 34 | -3% | 35*
Cc1csc(C2=C(O)CN(CCc3ccccc3)C2=N)n1 | -8% | -2 | 4% | -1
Fc1ccc(N=c2ssnc2Cl)c(F)c1 | . | 43 | -3% | 19*
Cc1nc(-c2ccc(NC(=O)/C=C\C(=O)O)cc2)cs1 | . | 50* | -1% | 18*
Brc1ccc2c(c1)C(c1ccc(N3CCOCC3)cc1)=NNC(c1cccs1)=N2 | 21% | 1 | -19% | 12
COc1cccc(NC(=O)C/C(C)=N/NC(=O)c2ccccc2Cl)c1 | -1% | 55* | 1% | 25*
Cc1cc(C)c2c(N)c(C(=O)NC3CCCC3)sc2n1 | -4% | 70* | -4% | 20*
C=CCNC(=S)N/N=C/c1ccc(-c2cccc([N+](=O)[O-])c2)o1 | 1% | 41* | -1% | 16*
Cc1cc(N2CCOCC2)nc(SCC(=O)c2ccc(Cl)cc2)n1 | -55% | -16 | 5% | -3
Cc1ccccc1-c1nc(C#N)c(N2CCCCC2)o1 | -5% | 6 | -4% | 5
Cc1ccc2nc(-c3cccc(NC(=O)c4ccco4)c3)[nH]c2c1 | -15% | 43* | -9% | 50*
COc1ccc(C(=O)/C=C/c2ccc(C)cc2)c(OC(=O)c2ccc([N+](=O)[O-])cc2)c1 | -2% | 16 | -1% | 32*
CCOC(=O)c1c(-c2ccc(C)o2)csc1NC(=O)COC(=O)c1ccc(NC(N)=O)cc1 | 11% | -16 | 15% | -6
CCCCC(=O)NC(=S)Nc1ccc(S(=O)(=O)N2CCCC2)cc1 | 9% | -10 | 8% | -6
COc1ccc(NC(=O)N2CCCC2C(=O)NCc2cccs2)cc1 (stereo unspecified) | -7% | 25 | -3% | 25
COc1ccccc1C(=O)C1CCCN(C(=O)c2ccccc2C(C)=O)C1 (stereo unspecified) | 4% | 49* | -5% | 33*
N#C/C(=C\c1ccccc1[N+](=O)[O-])C(=O)NC1CCCCC1 | . | 16 | -23% | 8
CC(=O)c1cccc(NC(=S)NC(=O)CC(C)(C)C)c1 | -2% | 30 | 12% | 20*
CN(C(=O)CSc1nnc(-c2ccco2)n1C)C1CCCCC1 | . | . | 10% | .
SMILES | NS1 function inh | Shiga toxin inh | SARS PLP yeast | CHX counter
CC1CCc2c(sc(NC(=O)c3cccs3)c2C(=O)O)C1 (stereo unspecified) | -87% | 81* | -10% | 47*
C=CCOc1ccc(C=Nc2ccc(OC)cc2)c(O)c1 | . | 4 | 7% | 23
O=C(CC1NCCc2ccccc21)Nc1ccccc1 (stereo unspecified) | . | 35* | 2% | 24*
Cc1ccc(CSc2nc(N)cc(=O)[nH]2)cc1 | 3% | -2 | 4% | -1
CCC(NC(=O)c1ccccc1NC(=O)c1ccccc1)C(=O)O (stereo unspecified) | ? | 20 | -1% | 4
Cc1cc(C(=O)CSc2nncn2C)c(C)n1-c1ccccc1 | . | 59* | -2% | 34*
CCN1CCN(Cc2ccc(NC(=O)Nc3ccc(SC)cc3)cc2)CC1 | -6% | 58* | -1% | 44*
O=[N+]([O-])c1cc(-c2cnc3ccccc3n2)ccc1Oc1ccc(F)cc1 | -19% | 81* | -1% | 53*

Screening data (PubChem BioAssay)
